The panel holds about 83,000 compounds, 20% with a hit somewhere; the sample as a whole holds those more often.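 Step 1: grow cells in 96-well plates. Step 2: add test compound at a single concentration. Step 3: incubate 48 h. Step 4: record percent growth.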 Activity calls are given as the source filed them. The calls were made as follows: active = growth percent below 10; inactive = the rest.
Key:
Experiment in all cases: NCI-60 one-dose screen, 48 h (100 = growth as untreated, 0 = no growth, -100 = all killed)
HCT-15 colon = details: 10 µM unless noted
SNB-75 CNS = details: 10 µM
SNB-19 CNS = details: 10 µM unless noted
U251 CNS = details: 10 µM unless noted
PC-3 prostate = details: 10 µM unless noted
SK-MEL-5 melanoma = details: 10 µM unless noted
UACC-62 melanoma = details: 10 µM unless noted
LOX IMVI melanoma = details: 10 µM unless noted
SK-MEL-28 melanoma = details: 10 µM unless noted
SK-MEL-2 melanoma = details: 10 µM unless noted
EKVX NSCLC = details: 10 µM unless noted
SN12C renal = details: 10 µM unless noted
UO-31 renal = details: 10 µM unless noted
TK-10 renal = details: 10 µM unless noted
ACHN renal = details: 10 µM unless noted
CAKI-1 renal = details: 10 µM unless noted
A498 renal = details: 10 µM unless noted
CCRF-CEM leukemia = details: 10 µM unless noted
MOLT-4 leukemia = details: 10 µM unless noted

Measured: growth

C=C(C)[C@@H]1C[C@@H]2Cc3ccc(Cl)c(C)c3N1O2
inactive: HCT-15 colon 93% | SNB-75 CNS 93% | SNB-19 CNS 103% | U251 CNS 92.6% | PC-3 prostate 87.9% | SK-MEL-5 melanoma 89.1% | UACC-62 melanoma 93.4% | LOX IMVI melanoma 98.8% | SK-MEL-28 melanoma 107% | SK-MEL-2 melanoma 96.4% | EKVX NSCLC 86.2% | SN12C renal 97.3% | UO-31 renal 99.3% | TK-10 renal 53.8% | ACHN renal 96.8% | CAKI-1 renal 89.8% | A498 renal 83.2%
active: CCRF-CEM leukemia -68.9% | MOLT-4 leukemia -2.28%

C=C[C@@H]1C[C@@H]2Cc3cc(F)ccc3N1O2
active: CCRF-CEM leukemia -57.7%
inactive: HCT-15 colon 104% | SNB-75 CNS 99.7% | SNB-19 CNS 109% | U251 CNS 99.3% | PC-3 prostate 102% | SK-MEL-5 melanoma 108% | UACC-62 melanoma 100% | LOX IMVI melanoma 104% | SK-MEL-28 melanoma 115% | SK-MEL-2 melanoma 117% | EKVX NSCLC 110% | SN12C renal 102% | UO-31 renal 129% | TK-10 renal 107% | ACHN renal 106% | CAKI-1 renal 92.5% | A498 renal 97.8%

C=C(C)[C@@H]1C[C@@H]2Cc3cc(Cl)ccc3N1O2
active: CCRF-CEM leukemia -70.8%
inactive: HCT-15 colon 97.9% | SNB-75 CNS 99.2% | SNB-19 CNS 105% | U251 CNS 94.5% | PC-3 prostate 96.5% | SK-MEL-5 melanoma 95.8% | UACC-62 melanoma 94.9% | LOX IMVI melanoma 99.3% | SK-MEL-28 melanoma 108% | SK-MEL-2 melanoma 130% | EKVX NSCLC 84.7% | SN12C renal 102% | UO-31 renal 100% | TK-10 renal 129% | ACHN renal 99% | A498 renal 96.3%

COc1cc(C2CC(c3ccc4c(c3)OCO4)=NN2C=O)cc(OC)c1OC (centres undefined)
inactive: HCT-15 colon 33.5% | SNB-19 CNS 42.8% | U251 CNS 32% | PC-3 prostate 47.9% | SK-MEL-5 melanoma 17.2% | UACC-62 melanoma 40.9% | LOX IMVI melanoma 34.5% | SK-MEL-28 melanoma 50.6% | SK-MEL-2 melanoma 31.3% | EKVX NSCLC 37.9% | SN12C renal 46.3% | TK-10 renal 53.2% | A498 renal 31.2% | CCRF-CEM leukemia 24.5% | MOLT-4 leukemia 45%
active: SNB-75 CNS -13.5% | CAKI-1 renal 6.42%

O=[N+]([O-])c1cc(S(=O)(=O)Oc2ccccc2)ccc1Cl
inactive: HCT-15 colon 40.5% | SNB-75 CNS 52.2% | SNB-19 CNS 30.6% | PC-3 prostate 25.5% | UACC-62 melanoma 65.8% | SK-MEL-2 melanoma 87.5% | EKVX NSCLC 65% | TK-10 renal 52.3% | ACHN renal 37.6% | A498 renal 96.7% | MOLT-4 leukemia 19.4%
active: U251 CNS 0.0855% | SK-MEL-5 melanoma 6.43% | LOX IMVI melanoma -80.1% | SK-MEL-28 melanoma -18% | UO-31 renal -87.7% | CAKI-1 renal -89.4% | CCRF-CEM leukemia -22.1%

CNC(=S)NNC(=O)C1CC1
inactive: HCT-15 colon 105% | SNB-75 CNS 96.5% | SNB-19 CNS 106% | U251 CNS 109% | PC-3 prostate 102% | SK-MEL-5 melanoma 105% | UACC-62 melanoma 111% | LOX IMVI melanoma 99.9% | SK-MEL-28 melanoma 113% | EKVX NSCLC 105% | SN12C renal 109% | UO-31 renal 77.5% | TK-10 renal 119% | ACHN renal 106% | CAKI-1 renal 96% | A498 renal 109% | CCRF-CEM leukemia 97.3% | MOLT-4 leukemia 85.1%

Cc1ccc(Nc2nnc(-c3ccc(Cl)cc3)o2)c(C)c1
inactive: HCT-15 colon 44.7% | SNB-75 CNS 78.7% | SNB-19 CNS 95.8% | U251 CNS 83.8% | PC-3 prostate 92.1% | SK-MEL-5 melanoma 92.7% | UACC-62 melanoma 70.8% | LOX IMVI melanoma 75.9% | SK-MEL-28 melanoma 76.8% | SK-MEL-2 melanoma 67.9% | SN12C renal 97.7% | UO-31 renal 82.6% | TK-10 renal 102% | ACHN renal 95.7% | A498 renal 81.6% | CCRF-CEM leukemia 83.3% | MOLT-4 leukemia 61.7%

CCCCCCCCCCCCCCCCNC(=O)OC(C)C
active: PC-3 prostate -16.9% | LOX IMVI melanoma -2.25% | TK-10 renal -3.04% | CCRF-CEM leukemia 7.75% | MOLT-4 leukemia 7.03%
inactive: HCT-15 colon 55.9% | SNB-75 CNS 64% | SNB-19 CNS 95.5% | U251 CNS 14.1% | SK-MEL-5 melanoma 91% | UACC-62 melanoma 81.7% | SK-MEL-28 melanoma 95.9% | SK-MEL-2 melanoma 58.7% | EKVX NSCLC 22.8% | SN12C renal 64.3% | CAKI-1 renal 28.5% | A498 renal 75.1%

COc1ccc2c(c1)OC1=C(C(=O)OC1)C2c1cc(OC)c2c(c1)OCO2 (centres undefined)
active: SK-MEL-5 melanoma -54.3% | MOLT-4 leukemia 5.79%
inactive: HCT-15 colon 19.2% | SNB-75 CNS 36.5% | SNB-19 CNS 29% | U251 CNS 19.9% | PC-3 prostate 22% | UACC-62 melanoma 39.7% | LOX IMVI melanoma 17.2% | SK-MEL-28 melanoma 64.4% | SK-MEL-2 melanoma 43.2% | EKVX NSCLC 51.2% | SN12C renal 23.8% | UO-31 renal 41.6% | TK-10 renal 47.3% | CAKI-1 renal 42.7% | A498 renal 24.2% | CCRF-CEM leukemia 16.3%
